Measured values as given in the supplement of paper PMC10849652.
Targets with a hit are over-represented here; the source holds about 7,900 in all. About 0.6% of all pairs of compound and target were hits.

What was measured:
Experiment in all cases: log2 fold change, soluble protein after heating vs DMSO (PISA); higher = thermal stabilisation; K562 cells, 10 uM, 30 min; active = over 0.2 and 3.5 SD of the protein, either way, in both replicates (recomputed)
[1] = compound: CS(=O)(=O)c1ccc(-c2cnc(N)c(C(=O)Nc3ccccc3)n2)cc1
Method in brief: (§1)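 Thermal stability values are relative to control samples and come from duplicates. They are expressed as log2 fold changes. For measurement, K562 cells (2×10^6 cells/mL) received 10 μM compound for 30 min, and aliquots were heated for 3 min over 48°C-58°C, pooled, and extracted at 4°C in PBS with 0.5% NP-40. Soluble protein, the supernatant after 21,000xg for 90 min, was quantified by TMTpro 16plex LC-MS/MS with equalised channel sums.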

crizotinib = compound: C[C@@H](Oc1cc(-c2cnn(C3CCNCC3)c2)cnc1N)c1c(Cl)ccc(F)c1Cl [crizotinib]
Method in brief: as §1

[2] = compound: C[C@@H]1COCCN1C2=NC(=NC(=C2)C3(CC3)S(=O)(=O)C)C4=C5C=CNC5=CC=C4
Method in brief: as §1

[3] = compound: C[C@H](C1=CC=C(C=C1)C(=O)NC2=C3C=CNC3=NC=C2)N
Method in brief: as §1

duvelisib = compound: C[C@H](Nc1ncnc2nc[nH]c12)c1cc2cccc(Cl)c2c(=O)n1-c1ccccc1 [duvelisib]
Method in brief: as §1

gandotinib = compound: Cc1cc(Nc2cc(CN3CCOCC3)c3nc(C)c(Cc4ccc(Cl)cc4F)n3n2)n[nH]1 [gandotinib]
Method in brief: as §1

tozasertib = compound: Cc1cc(Nc2cc(N3CCN(C)CC3)nc(Sc3ccc(NC(=O)C4CC4)cc3)n2)n[nH]1 [tozasertib]
Method in brief: as §1

[4] = compound: Cc1cc(SCc2sc(-c3ccc(C(F)(F)F)cc3)nc2C)ccc1OCC(=O)O
Method in brief: as §1

doramapimod = compound: Cc1ccc(-n2nc(C(C)(C)C)cc2NC(=O)Nc2ccc(OCCN3CCOCC3)c3ccccc23)cc1 [doramapimod]
Method in brief: as §1

ispinesib = compound: Cc1ccc(C(=O)N(CCCN)[C@@H](c2nc3cc(Cl)ccc3c(=O)n2Cc2ccccc2)C(C)C)cc1 [ispinesib]
Method in brief: as §1

Measured: log2 fold change

CTSZ (UniProt Q9UBR2)
Chain of UniProt Q9UBR2 (Q9UBR2 whole entry, looked up): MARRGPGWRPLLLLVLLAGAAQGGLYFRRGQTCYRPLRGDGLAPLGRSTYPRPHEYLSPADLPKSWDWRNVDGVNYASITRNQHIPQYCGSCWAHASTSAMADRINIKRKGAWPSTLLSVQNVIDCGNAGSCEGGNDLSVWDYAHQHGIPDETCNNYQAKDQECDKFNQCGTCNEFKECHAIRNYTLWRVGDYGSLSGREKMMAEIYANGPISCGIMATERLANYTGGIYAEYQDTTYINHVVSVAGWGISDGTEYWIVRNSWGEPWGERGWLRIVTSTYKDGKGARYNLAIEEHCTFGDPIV
active: ispinesib -0.481
inactive: [1] -0.001 | crizotinib -0.007 | [2] 0.021 | [3] -0.033 | duvelisib -0.037 | gandotinib 0.03 | tozasertib -0.015 | [4] -0.037 | doramapimod 0.05

CWC27 (UniProt Q6UX04)
Chain of UniProt Q6UX04 (Q6UX04 whole entry, looked up): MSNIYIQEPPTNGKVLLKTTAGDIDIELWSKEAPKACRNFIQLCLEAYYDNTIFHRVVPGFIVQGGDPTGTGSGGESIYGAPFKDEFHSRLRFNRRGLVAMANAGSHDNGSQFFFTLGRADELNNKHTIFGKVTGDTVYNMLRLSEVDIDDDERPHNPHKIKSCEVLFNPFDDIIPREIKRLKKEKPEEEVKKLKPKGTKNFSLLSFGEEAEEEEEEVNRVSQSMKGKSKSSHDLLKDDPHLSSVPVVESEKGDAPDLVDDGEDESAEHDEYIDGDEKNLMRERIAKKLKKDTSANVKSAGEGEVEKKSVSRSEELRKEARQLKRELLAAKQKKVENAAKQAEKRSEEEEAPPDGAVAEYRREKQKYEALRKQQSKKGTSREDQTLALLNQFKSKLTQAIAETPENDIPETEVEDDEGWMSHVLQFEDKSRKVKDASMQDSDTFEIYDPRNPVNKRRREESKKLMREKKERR
inactive: [1] 0.03 | crizotinib 0.14 | [2] 0.145 | [3] -0.001 | duvelisib 0.144 | gandotinib 0.033 | tozasertib 0.077 | [4] 0.169 | doramapimod -0.091 | ispinesib -0.017

CTSH (UniProt P09668)
inactive: [1] 0.032 | [2] 0.074 | [3] -0.02 | duvelisib -0.034 | gandotinib 0.031 | tozasertib -0.068 | [4] -0.068 | doramapimod 0.023 | ispinesib -0.221
active: crizotinib -0.249

DNM2 (UniProt P50570)
inactive: [1] 0.017 | crizotinib -0.082 | [2] 0.062 | [3] -0.021 | duvelisib 0.05 | gandotinib -0.06 | tozasertib -0.071 | [4] 0.039 | doramapimod -0.039 | ispinesib -0.01

DHRS3 (UniProt O75911)
Chain of UniProt O75911 (O75911 whole entry, looked up): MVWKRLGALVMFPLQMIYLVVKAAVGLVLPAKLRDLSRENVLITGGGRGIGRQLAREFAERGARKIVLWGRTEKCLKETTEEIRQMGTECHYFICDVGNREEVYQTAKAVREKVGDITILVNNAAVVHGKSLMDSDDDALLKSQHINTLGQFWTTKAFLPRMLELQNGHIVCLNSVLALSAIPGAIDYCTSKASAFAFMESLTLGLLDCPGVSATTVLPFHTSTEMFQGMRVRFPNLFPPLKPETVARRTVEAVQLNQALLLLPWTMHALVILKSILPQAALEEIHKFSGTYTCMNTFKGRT
inactive: [1] 0.083 | crizotinib 0.093 | [2] 0.115 | [3] 0.069 | duvelisib 0.027 | gandotinib -0.027 | tozasertib -0.089 | [4] -0.049 | doramapimod -0.037 | ispinesib 0.015

ERLIN2 (UniProt O94905)
Chain of UniProt O94905 (O94905 whole entry, looked up): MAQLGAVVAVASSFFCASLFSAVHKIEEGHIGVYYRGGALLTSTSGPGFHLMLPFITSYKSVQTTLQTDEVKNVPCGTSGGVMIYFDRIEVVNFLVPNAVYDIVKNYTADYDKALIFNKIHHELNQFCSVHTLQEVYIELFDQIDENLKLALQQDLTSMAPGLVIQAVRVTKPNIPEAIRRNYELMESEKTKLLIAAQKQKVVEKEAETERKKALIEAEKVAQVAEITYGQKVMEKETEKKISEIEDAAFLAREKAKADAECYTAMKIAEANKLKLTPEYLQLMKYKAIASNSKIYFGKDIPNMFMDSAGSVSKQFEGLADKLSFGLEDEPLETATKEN
active: ispinesib -0.251
inactive: [1] -0.017 | crizotinib -0.034 | [2] -0.167 | [3] 0.068 | duvelisib -0.032 | gandotinib -0.044 | tozasertib 0.009 | [4] 0.155 | doramapimod 0.057

EEF1B2 (UniProt P24534)
inactive: [1] 0.003 | crizotinib -0.018 | [2] -0.073 | [3] 0.092 | duvelisib 0.04 | gandotinib -0.043 | tozasertib 0.052 | [4] 0.013 | doramapimod -0.065 | ispinesib -0.024

DDX5 (UniProt P17844)
inactive: [1] 0.035 | crizotinib -0.16 | [2] 0.135 | [3] 0.125 | duvelisib 0.041 | gandotinib -0.016 | tozasertib 0.012 | [4] 0.165 | doramapimod -0.044 | ispinesib 0.052

DCAF6 isoform 3 (UniProt Q58WW2)
inactive: [1] -0.008 | crizotinib 0.132 | [2] 0.026 | [3] -0.054 | duvelisib 0.025 | gandotinib -0.024 | tozasertib -0.034 | [4] -0.058 | doramapimod 0.056 | ispinesib 0.027

ECH1 (UniProt Q13011)
inactive: [1] 0.025 | crizotinib -0.086 | [2] 0.068 | [3] -0.011 | duvelisib 0.04 | gandotinib -0.195 | [4] -0.008 | doramapimod -0.023 | ispinesib -0.208
active: tozasertib 0.434

EEF1G isoform 2 (UniProt P26641)
Chain of UniProt P26641 (P26641 whole entry, looked up): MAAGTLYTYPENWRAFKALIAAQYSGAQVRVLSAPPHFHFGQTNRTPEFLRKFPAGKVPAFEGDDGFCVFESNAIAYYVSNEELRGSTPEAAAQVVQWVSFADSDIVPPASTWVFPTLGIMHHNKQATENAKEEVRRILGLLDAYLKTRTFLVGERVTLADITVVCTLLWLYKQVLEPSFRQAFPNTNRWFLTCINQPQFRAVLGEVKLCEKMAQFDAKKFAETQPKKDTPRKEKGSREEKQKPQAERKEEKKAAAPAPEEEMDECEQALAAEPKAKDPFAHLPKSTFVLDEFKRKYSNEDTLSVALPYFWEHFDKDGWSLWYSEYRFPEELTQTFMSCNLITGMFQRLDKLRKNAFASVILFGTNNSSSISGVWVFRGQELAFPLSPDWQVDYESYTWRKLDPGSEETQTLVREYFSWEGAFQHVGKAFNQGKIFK
inactive: [1] 0.011 | crizotinib 0.015 | [2] -0.028 | [3] 0.006 | duvelisib -0.011 | gandotinib -0.061 | tozasertib 0.046 | [4] 0.061 | doramapimod -0.013 | ispinesib 0.061

ESYT1 isoform 2 (UniProt Q9BSJ8)
inactive: [1] 0.021 | crizotinib -0.134 | [2] -0.076 | [3] 0.069 | duvelisib 0.014 | gandotinib 0.024 | tozasertib -0.017 | [4] 0.11 | doramapimod 0.083 | ispinesib -0.265

CTSC (UniProt P53634)
inactive: [1] 0.042 | crizotinib -0.037 | [2] -0.015 | [3] -0.062 | duvelisib 0.018 | gandotinib 0 | tozasertib 0.063 | [4] -0.047 | doramapimod 0.013 | ispinesib -0.057

CYFIP1 (UniProt Q7L576)
inactive: [1] 0.038 | crizotinib -0.029 | [2] 0.063 | [3] -0.042 | duvelisib 0.031 | gandotinib -0.079 | tozasertib 0 | [4] 0.038 | doramapimod -0.026 | ispinesib 0.031

CYBA (UniProt P13498)
active: ispinesib -0.488
inactive: [1] 0.069 | crizotinib -0.108 | [2] 0.024 | [3] -0.045 | duvelisib 0.05 | gandotinib -0.231 | tozasertib -0.043 | [4] 0.04 | doramapimod 0.01

EIF3J (UniProt O75822)
inactive: [1] -0.024 | crizotinib -0.012 | [2] 0.009 | [3] -0.035 | duvelisib 0.048 | gandotinib -0.157 | tozasertib 0.038 | [4] 0.005 | doramapimod -0.022 | ispinesib 0.099

DTWD2 (UniProt Q8NBA8)
inactive: [1] 0.06 | crizotinib 0.133 | [2] 0.137 | [3] -0.103 | duvelisib -0.036 | gandotinib 0.027 | tozasertib -0.019 | [4] 0 | doramapimod 0.009 | ispinesib -0.092

DHX36 (UniProt Q9H2U1)
Chain of UniProt Q9H2U1 (Q9H2U1 whole entry, looked up): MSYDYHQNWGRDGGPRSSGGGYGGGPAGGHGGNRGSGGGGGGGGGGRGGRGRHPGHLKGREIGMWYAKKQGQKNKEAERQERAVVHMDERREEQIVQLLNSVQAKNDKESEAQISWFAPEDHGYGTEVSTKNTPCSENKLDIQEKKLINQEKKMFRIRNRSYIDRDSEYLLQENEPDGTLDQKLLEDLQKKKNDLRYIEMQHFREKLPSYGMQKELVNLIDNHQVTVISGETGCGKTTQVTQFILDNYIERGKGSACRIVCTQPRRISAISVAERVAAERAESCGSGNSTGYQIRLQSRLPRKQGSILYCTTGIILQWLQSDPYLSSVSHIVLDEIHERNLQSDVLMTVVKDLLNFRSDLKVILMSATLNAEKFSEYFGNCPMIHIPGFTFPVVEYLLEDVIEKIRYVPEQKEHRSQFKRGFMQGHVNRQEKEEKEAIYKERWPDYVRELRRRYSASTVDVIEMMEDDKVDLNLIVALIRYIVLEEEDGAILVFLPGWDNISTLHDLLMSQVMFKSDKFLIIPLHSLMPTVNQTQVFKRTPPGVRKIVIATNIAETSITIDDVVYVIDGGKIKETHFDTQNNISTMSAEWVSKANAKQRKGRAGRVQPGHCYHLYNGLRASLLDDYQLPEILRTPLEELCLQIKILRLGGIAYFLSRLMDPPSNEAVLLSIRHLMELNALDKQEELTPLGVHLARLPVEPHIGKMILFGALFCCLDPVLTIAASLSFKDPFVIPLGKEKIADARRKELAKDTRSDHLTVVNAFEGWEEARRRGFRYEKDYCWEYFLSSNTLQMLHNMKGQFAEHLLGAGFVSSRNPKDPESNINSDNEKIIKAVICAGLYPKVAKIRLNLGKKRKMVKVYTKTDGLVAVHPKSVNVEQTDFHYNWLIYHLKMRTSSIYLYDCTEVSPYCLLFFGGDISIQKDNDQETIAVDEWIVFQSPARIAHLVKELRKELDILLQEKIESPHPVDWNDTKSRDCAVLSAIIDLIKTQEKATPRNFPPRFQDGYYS
inactive: [1] -0.071 | crizotinib -0.101 | [2] -0.062 | [3] 0.2 | duvelisib -0.029 | gandotinib 0.069 | tozasertib -0.047 | [4] 0.045 | doramapimod 0.051 | ispinesib -0.081

EPHX2 (UniProt P34913)
inactive: [1] 0.036 | crizotinib 0.169 | [2] 0.194 | [3] -0.019 | duvelisib 0.029 | gandotinib -0.018 | tozasertib 0.144 | [4] -0.032 | doramapimod -0.016 | ispinesib -0.01

ETNK1 (UniProt Q9HBU6)
Chain of UniProt Q9HBU6 (Q9HBU6 whole entry, looked up): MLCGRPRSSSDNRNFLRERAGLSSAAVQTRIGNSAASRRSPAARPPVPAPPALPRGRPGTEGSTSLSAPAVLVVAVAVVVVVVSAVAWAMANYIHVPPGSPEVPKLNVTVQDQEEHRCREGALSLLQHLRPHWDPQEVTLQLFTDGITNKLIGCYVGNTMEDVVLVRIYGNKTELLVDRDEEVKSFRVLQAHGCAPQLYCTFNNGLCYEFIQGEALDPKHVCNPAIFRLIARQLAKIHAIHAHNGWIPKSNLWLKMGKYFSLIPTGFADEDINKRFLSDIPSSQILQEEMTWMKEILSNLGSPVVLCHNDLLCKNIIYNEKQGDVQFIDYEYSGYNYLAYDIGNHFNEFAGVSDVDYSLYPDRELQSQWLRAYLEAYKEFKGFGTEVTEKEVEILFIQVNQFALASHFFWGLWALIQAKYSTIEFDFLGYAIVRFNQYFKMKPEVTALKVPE
inactive: [1] -0.006 | crizotinib -0.022 | [2] 0.088 | [3] -0.032 | duvelisib 0.075 | gandotinib -0.057 | tozasertib 0.021 | [4] 0.118 | doramapimod 0.001 | ispinesib 0.059

DYNC1I2 isoform 2 (UniProt Q13409)
inactive: [1] 0.185 | crizotinib -0.05 | [2] -0.02 | tozasertib 0.044 | doramapimod -0.079 | ispinesib 0.06
active: [3] -0.647

ELMO1 (UniProt Q92556)
inactive: [1] 0.06 | crizotinib -0.019 | [2] 0 | duvelisib 0.163 | [4] -0.043 | doramapimod 0.033 | ispinesib -0.299

ELOVL1 (UniProt Q9BW60)
Chain of UniProt Q9BW60 (Q9BW60 whole entry, looked up): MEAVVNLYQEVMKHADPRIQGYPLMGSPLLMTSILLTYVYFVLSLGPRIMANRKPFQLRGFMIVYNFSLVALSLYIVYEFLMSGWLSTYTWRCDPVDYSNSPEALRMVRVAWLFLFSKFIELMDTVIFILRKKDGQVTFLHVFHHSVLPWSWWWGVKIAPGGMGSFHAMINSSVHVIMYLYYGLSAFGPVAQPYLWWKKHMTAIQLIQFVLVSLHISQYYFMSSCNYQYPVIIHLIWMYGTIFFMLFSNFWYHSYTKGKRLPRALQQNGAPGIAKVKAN
inactive: [1] 0.082 | crizotinib -0.182 | [2] -0.065 | [3] -0.14 | duvelisib 0.124 | gandotinib -0.206 | tozasertib -0.003 | [4] 0.078 | doramapimod -0.082 | ispinesib -0.297

ENTPD7 (UniProt Q9NQZ7)
Chain of UniProt Q9NQZ7 (Q9NQZ7 whole entry, looked up): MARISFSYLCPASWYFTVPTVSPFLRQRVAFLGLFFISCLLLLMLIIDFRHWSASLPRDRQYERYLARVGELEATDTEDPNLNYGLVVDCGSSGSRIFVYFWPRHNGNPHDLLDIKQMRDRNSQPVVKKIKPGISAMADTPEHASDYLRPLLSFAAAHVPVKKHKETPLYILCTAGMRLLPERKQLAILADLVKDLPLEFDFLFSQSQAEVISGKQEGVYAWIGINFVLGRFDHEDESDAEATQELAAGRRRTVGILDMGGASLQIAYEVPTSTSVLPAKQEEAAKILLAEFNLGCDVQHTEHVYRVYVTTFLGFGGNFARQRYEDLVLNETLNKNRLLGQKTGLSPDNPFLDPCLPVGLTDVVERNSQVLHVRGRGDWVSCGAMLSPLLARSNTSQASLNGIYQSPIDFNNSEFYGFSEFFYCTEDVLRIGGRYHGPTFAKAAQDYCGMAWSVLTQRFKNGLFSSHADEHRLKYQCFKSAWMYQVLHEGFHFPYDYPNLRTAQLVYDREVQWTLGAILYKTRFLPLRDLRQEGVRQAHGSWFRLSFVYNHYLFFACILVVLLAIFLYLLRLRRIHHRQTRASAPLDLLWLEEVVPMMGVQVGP
inactive: [1] 0.256 | crizotinib 0.084 | [2] -0.037 | duvelisib -0.178 | tozasertib 0.185 | [4] 0.014 | doramapimod 0.025

DNAJB1 (UniProt P25685)
Chain of UniProt P25685 (P25685 whole entry, looked up): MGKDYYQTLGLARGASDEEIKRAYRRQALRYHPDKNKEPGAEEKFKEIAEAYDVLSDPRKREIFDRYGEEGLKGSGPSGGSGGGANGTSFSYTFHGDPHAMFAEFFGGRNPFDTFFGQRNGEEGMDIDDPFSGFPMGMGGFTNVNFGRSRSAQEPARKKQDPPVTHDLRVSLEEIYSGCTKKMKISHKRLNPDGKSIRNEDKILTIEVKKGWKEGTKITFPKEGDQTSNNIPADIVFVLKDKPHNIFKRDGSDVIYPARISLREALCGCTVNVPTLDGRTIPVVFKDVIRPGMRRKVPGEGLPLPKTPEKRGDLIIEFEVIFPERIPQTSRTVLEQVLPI
inactive: [1] -0.004 | crizotinib -0.004 | [2] 0.084 | [3] 0 | duvelisib 0.045 | gandotinib -0.041 | tozasertib -0.001 | [4] 0.059 | doramapimod -0.018 | ispinesib 0.019

CYB561A3 isoform 2 (UniProt Q8NBI2)
inactive: [1] 0 | crizotinib -0.05 | [3] -0.073 | duvelisib 0.021 | gandotinib -0.103 | tozasertib -0.126 | [4] -0.014 | doramapimod 0.021 | ispinesib -0.139

FAM193B (UniProt Q96PV7)
inactive: [1] -0.065 | crizotinib -0.081 | [2] -0.097 | [3] 0.348 | duvelisib -0.18 | tozasertib 0.062 | [4] -0.189 | doramapimod -0.046

DDX11 (UniProt Q96FC9)
inactive: [1] 0.02 | crizotinib -0.01 | [2] -0.144 | duvelisib 0.05 | tozasertib -0.068 | [4] 0.015 | doramapimod 0.224 | ispinesib 0.012

EBNA1BP2 (UniProt Q99848)
Chain of UniProt Q99848 (Q99848 whole entry, looked up): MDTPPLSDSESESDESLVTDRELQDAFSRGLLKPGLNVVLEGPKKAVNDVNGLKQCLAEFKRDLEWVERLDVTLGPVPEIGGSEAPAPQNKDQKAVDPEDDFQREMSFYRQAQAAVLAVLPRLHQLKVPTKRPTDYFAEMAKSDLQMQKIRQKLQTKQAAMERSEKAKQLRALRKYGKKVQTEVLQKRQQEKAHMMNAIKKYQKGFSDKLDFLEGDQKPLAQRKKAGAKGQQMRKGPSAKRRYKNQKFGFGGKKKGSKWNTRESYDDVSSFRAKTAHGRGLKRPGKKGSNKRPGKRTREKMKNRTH
inactive: [1] -0.013 | crizotinib -0.025 | [2] -0.236 | [3] 0.394 | duvelisib -0.138 | gandotinib 0.104 | tozasertib 0.191 | [4] 0.025 | doramapimod 0.282 | ispinesib 0.21

EEF1A1 (UniProt P68104)
inactive: [1] 0.081 | crizotinib 0.001 | [2] -0.022 | [3] -0.474 | duvelisib -0.048 | tozasertib -0.139 | [4] -0.004 | doramapimod -0.062 | ispinesib 0.115
